# Measurements reported in PubChem BioAssay AID1851 (National Center for Advancing Translational Sciences (NCATS), 2009).
# Several values for one entry are separate records, joined by “and”; a condition that tells them apart may be missing. Equal entries are not always repeated. The campaign covered roughly 16,000 compounds. About 2,600 (16%) were called active. Inconclusive results (about 20%) are left out. Calls come from the whole dose curve; as a rule, active = well fitted curve in the direction sought with a large enough effect; inconclusive = small, poorly fitted or top-dose-only effect, or effect the other way; inactive = no such curve, though single readings can be large or run the other way. Only a sample is shown.
# Target: Cytochrome P450 2D6 (Homo sapiens) (UniProt P10635)
# Assay: Cytochrome panel assay with activity outcomes
# Details: recombinant CYP, pro-luciferin dealkylation, luminescence, p450-cyp2d6; series mostly up to 57.1 µM
# % is set by controls: 0 for no effect and ±100 for the full control effect.
# Cytochrome P450 2D6 (Homo sapiens), sequence (P10635 whole entry, looked up): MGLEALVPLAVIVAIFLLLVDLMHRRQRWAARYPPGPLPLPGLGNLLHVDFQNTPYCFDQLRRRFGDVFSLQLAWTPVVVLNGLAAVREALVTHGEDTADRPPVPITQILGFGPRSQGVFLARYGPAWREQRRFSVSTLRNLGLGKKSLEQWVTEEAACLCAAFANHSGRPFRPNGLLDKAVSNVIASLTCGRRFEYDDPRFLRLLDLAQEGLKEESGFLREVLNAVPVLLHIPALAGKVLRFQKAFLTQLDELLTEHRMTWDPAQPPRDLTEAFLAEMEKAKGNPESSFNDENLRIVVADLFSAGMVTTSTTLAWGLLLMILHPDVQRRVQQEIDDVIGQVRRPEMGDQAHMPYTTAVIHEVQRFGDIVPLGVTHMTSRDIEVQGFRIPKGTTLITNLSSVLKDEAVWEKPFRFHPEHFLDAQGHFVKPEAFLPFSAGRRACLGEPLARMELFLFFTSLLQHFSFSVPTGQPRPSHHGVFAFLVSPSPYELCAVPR
Compound,AC50,"activity, negative = inhibition"
CCOc1ccc(C(Nc2ccc(C)cc2)P2(=O)OCC(C)(C)CO2)cc1 (centres undefined),inactive,–
COC(=O)CSc1nnc(-c2ccccc2OC)n1-c1ccc(C)cc1,inactive,–
Cc1cc(Cl)ccc1OCC(=O)N/N=C1\CCCc2ccccc21,inactive,–
NC(=O)C1(NC(=O)[C@@H]2CC3(CC(c4cccc(NC(=O)c5cc([N+](=O)[O-])cc([N+](=O)[O-])c5)c4)=NO3)CN2C(=O)c2ccccc2)CC1 (some centres undefined),15.8 µM (active),–
CCN(CC)C(=S)SSC(=S)N(CC)CC,inactive,–
CCN1C(=O)c2cccc3c(NC(=O)c4cccc(N5C(=O)CCC5=O)c4)ccc1c23,inactive,–
CCOc1c(OC(C)=O)ccc(/C=C/c2ccc3cccc(OC(C)=O)c3n2)c1[N+](=O)[O-],10 µM (active),–
CC(C)NC(=O)N1CCCC2(CCN(S(=O)(=O)c3ccccc3)CC2)C1,0.316 µM (active),–
CN(C)CCn1nnnc1SCC1=C(C(=O)O)N2C(=O)[C@@H](NC(=O)Cc3csc(N)n3)[C@@H]2SC1,inactive,–
COc1cc2c(cc1OC)CN(C(=S)Nc1ccccc1)CC2,inactive,–
CN(Cc1cc2ccccc2[nH]c1=O)S(C)(=O)=O,inactive,–
CC(=O)Nc1ccc(N2C(=O)CSC2c2c(F)cccc2Cl)cc1 (centres undefined),inactive,–
O=C1C[C@@H](O)[C@@H](O)[C@H]2[C@@H]3C(=O)N(C4CCCCC4)C(=O)[C@@H]3CC[C@H]12,–,9.04% [at 11.4 µM] (inactive) and 6.81% [at 11.4 µM] (inactive) and 7.19% [at 11.4 µM] (inactive)
CCCCN(CCCC)CCCOC(=O)c1ccc(N)cc1,0.00631 µM (active),–
O=C(NCc1ccco1)c1cc(C(=O)C2CCCCC2)c[nH]1,inactive,–
O=c1[nH]c2ccccc2c2ccccc12,inactive,–
CCC[C@@H]1C[C@@]1(CCC)C(NC(=O)OCc1ccccc1)c1ccc(-c2ccccc2)cc1 (some centres undefined),7.94 µM (active),–
COc1ccc(Cn2nnnc2C(c2ccccc2Cl)N2CCC(C(N)=O)CC2)cc1 (centres undefined),inactive,–
O=C(Oc1ccccc1)N1CCC[C@@]2(CCN(c3ccccn3)C2)C1,7.94 µM (active),–
Cc1ccc2nc(NC(=O)COC(=O)CSc3nc(C)cc(C)n3)sc2c1,inactive,–

Compound,AC50,"activity, negative = inhibition"
COc1cc2cc(CN(CCCO)S(=O)(=O)c3ccccc3Cl)c(=O)[nH]c2cc1OC,inactive,–
C=CCOc1c(Br)cc(CNc2ccc(NC(=O)C(C)C)c(OC)c2)cc1OC,inactive,–
CC(C)CNC(=S)N1CCN(C)CC1,inactive,–
CCc1nc(SCC(=O)c2ccc(Cl)s2)c2oc3ccccc3c2n1,inactive,–
CN(C)CCNC(=S)Nc1cccc(Cl)c1,inactive,–
CCc1c(C)nc2ccc(Br)cc2c1Cl,12.6 µM (active),–
COC(=O)N1CCC2(CCN(C(=O)Nc3cccc(F)c3)CC2)CC1,10 µM (active),–
CC(=O)Nc1ccc(Nc2ncnc3c2cnn3-c2ccccc2)cc1,inactive,–
CCCCN=c1sc(C(=O)OC)cc(=O)n1CCCC,inactive,–
NS(=O)(=O)c1ccc(N=Nc2cc3ccccc3c(C(=O)O)c2O)cc1,–,4.38% [at 11.4 µM] (inactive)
N[C@H](C(=O)O)c1cc(O)cc(O)c1,inactive,–
C[C@H]1NC(=O)NC1=O,inactive,–
COC(=O)N1CCC2(CCN(C(=O)NC(C)C)CC2)CC1,inactive,–
NCCS,inactive,–
N[C@@H](CO)C(=O)NNCc1ccc(O)c(O)c1O,inactive,–
Cc1cccc(CNc2ccnc(-c3ccc(C(=O)N(C)C)cc3)n2)c1,inactive,–
CCCCNC(=O)NS(=O)(=O)c1cnccc1Sc1ccc(Cl)cc1,inactive,–
Cc1cc(N2C(=O)C(O)=C(C(=O)c3ccco3)C2c2ccc(O)cc2)no1 (centres undefined),inactive,–
Nc1ccc(N2C(=O)c3ccccc3C2=O)c(Cl)c1,inactive,–
CC1=C(C#N)C(NC(=O)C2CCCCC2)(C(F)(F)F)C(=O)N1 (centres undefined),inactive,–

Compound,AC50,"activity, negative = inhibition"
COc1cccc(Cn2c(=O)c(-c3cccs3)nc3cnc(N(C)C)nc32)c1,inactive,–
COc1ccccc1NC(=O)Nc1nnc(-c2ccco2)s1,inactive,–
O=C(O)CS(=O)c1ccc2c3c(cccc13)C(=O)c1ccccc1-2 (centres undefined),–,21.8% [at 11.4 µM] (inactive)
COc1ncnc(NS(=O)(=O)c2ccc(N)cc2)c1OC,inactive,–
CS(=O)(=O)N1CCC2(CCN(C(=O)Nc3cccc(F)c3)CC2)CC1,inactive,–
COc1ccc(OC)c(C2CC(=O)C3=C(C2)NC(=O)CC3c2ccc(O)c(OC)c2)c1 (centres undefined),inactive,–
COc1ccc(CNC(=O)c2csc(Cc3ccc(Cl)cc3)n2)cc1,14.1 µM (active),–
Cc1ncc(N=Nc2ccccc2Cl)c(-c2ccccc2)n1,inactive,–
COc1ccccc1CN1CCC2(CC1)CCN(S(C)(=O)=O)CC2,0.02 µM (active),–
Cc1cccc(C)c1OC1(c2ccccc2)OC(=O)c2ccccc21 (centres undefined),inactive,–
Cc1onc(C(=O)/C=C/N(C)C)c1C(=O)Nc1nccs1,inactive,–
Cn1c(=O)c2[nH]c(SCCN3CCOCC3)nc2n(C)c1=S,–,0.168% [at 11.4 µM] (inactive)
c1ccc(CNc2ccnc(-c3ccc4c(c3)OCO4)n2)cc1,1.58 µM (active),–
Cc1cc(C2(c3cc(C)c(O)c(C(=O)O)c3)OS(=O)(=O)c3ccccc32)cc(C(=O)O)c1O,–,5.11% [at 11.4 µM] (inactive)
COc1ccc2c(c1)c(CC(=O)O)c(C)n2C(=O)c1ccc(Cl)cc1,inactive,–
c1ccc(-c2nnc(SCc3nc4ccccc4[nH]3)n2Cc2ccco2)cc1,6.31 µM (active),–
CC(C)NC(=O)C(C)n1cccc1C(=O)c1ccccc1 (centres undefined),inactive,–
Cc1c(C)c2c(c(C)c1O)CC[C@@](C)(CCC[C@@H](C)CCC[C@@H](C)CCCC(C)C)O2,inactive,–
CO[C@@H](C(C)C)[C@@H](C)[C@@H]1OC(=O)C[C@@H]1O,–,-14.8% [at 11.4 µM] (inactive)
